USP30 block: inhibitors of human USP30 deubiquitinase; purified USP30, Ub-rhodamine cleavage fluorescence; 47,000 compounds, 5.3% hits; inhibition, % at 25 µM
Target sequence (Q70CQ3 whole entry, looked up): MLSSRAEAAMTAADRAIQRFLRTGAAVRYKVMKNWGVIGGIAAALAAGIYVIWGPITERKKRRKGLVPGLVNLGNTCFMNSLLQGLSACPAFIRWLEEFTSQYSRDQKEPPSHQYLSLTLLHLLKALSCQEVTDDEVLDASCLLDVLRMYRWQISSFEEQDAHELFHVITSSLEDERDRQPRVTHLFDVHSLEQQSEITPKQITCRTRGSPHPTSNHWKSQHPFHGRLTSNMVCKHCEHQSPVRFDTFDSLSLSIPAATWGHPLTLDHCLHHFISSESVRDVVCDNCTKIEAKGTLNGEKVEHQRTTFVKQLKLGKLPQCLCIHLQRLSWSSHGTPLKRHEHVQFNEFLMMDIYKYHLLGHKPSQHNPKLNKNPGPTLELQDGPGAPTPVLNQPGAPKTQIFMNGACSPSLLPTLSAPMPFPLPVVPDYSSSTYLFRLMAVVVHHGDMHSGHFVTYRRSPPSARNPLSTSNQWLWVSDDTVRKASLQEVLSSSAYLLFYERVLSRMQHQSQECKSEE
USP17 block: inhibitors of human USP17 deubiquitinase; Ubiquitin carboxyl-terminal hydrolase 17-like protein 5 (Homo sapiens), A8MUK1; purified USP17, Ub-rhodamine cleavage fluorescence, 3 h; inhibition, % at 50 µM; 47,000 compounds, 6.5% hits
USP28 inh: inhibitors of human USP28 deubiquitinase. Ubiquitin carboxyl-terminal hydrolase 28 (Homo sapiens), Q96RU2. purified USP28, Ub-rhodamine cleavage fluorescence, 30 min. inhibition, % at 25 µM. 47,000 compounds, 3% hits. AID 1645857, 2021
* = called active by the depositor; i = inactive; x = no result shown. Most compounds without a hit are left out; they make up all but 11% or so of the library. Rule as the data show it: active = inhibition above about 30%; inactive = the rest.

SMILES	USP30 block	USP17 block	USP28 inh
Cc1noc(C)c1C(=O)N1C2CCC3(CC2)OC(=O)N(C)CC13 (stereo not drawn)	1	-1	0
CC(=O)Nc1ccc(C(=O)Nc2cnc(N3CCCCCC3)nc2)cc1	-52	-111	-129
COCc1cccc(C(=O)Nc2ccc3c(c2)NC(=O)C(C)O3)c1 (stereo not drawn)	14	2	1
COc1ccc(N2CC(C(=O)N3CC4CC3C(=O)O4)CC2=O)cc1 (stereo not drawn)	13	-1	20
COc1ccc(NC(=O)CSc2nnc(-c3ccco3)n2C)cc1OC	16	27	10
Cc1ccc(-c2nc(SCC(=O)N3CCCC3)c3c(=O)n(C)c(=O)n(C)c3n2)cc1	39*	16	7
O=C(COC(=O)c1ccc2ccccc2n1)Nc1ccc(Br)cc1	i	-168	-172
CN(C)c1cccc(C(=O)OCC(=O)N2CC(=O)Nc3ccccc32)c1	-37	2	-6
Cc1cccc(CNS(=O)(=O)c2c[nH]c(-c3nnc(C)o3)c2)c1	-133	-62	-33
COc1cccc(CNC(=O)Cc2c(C)n[nH]c2C)c1	-6	x	-7
C=C1C=C(NCc2ccccc2)n2nc3nc(C)cc(C)c3c2N1	-246	-63	-68
CCc1nc(-c2ccc3c(c2)CCN3C(=O)c2ccco2)no1	4	-10	-9
Cc1ccccc1CCNC(=O)c1cc(C2CC2)nc2c1cnn2C(C)C	-10	-51	19
CCC(=O)Nc1nc(-c2ccc(C)cc2)ns1	-80	46*	6
Cn1c(=O)c2c(SCC(=O)N3CCCC3)nc(-c3cccc(Cl)c3)nc2n(C)c1=O	19	0	-1
COc1cccc(NC(=O)C2CC(=O)Nc3nc(SCc4ccccc4)nn32)c1 (stereo not drawn)	21	5	12
CCOc1ccccc1-c1cc(NC(=O)c2cc3ccc4cccnc4c3[nH]2)on1	88*	68*	12
Cc1cc(N2CCN(c3ncccn3)CC2)nc2ccc(NC(=O)c3ccco3)cc12	58*	67*	68*
O=C(C1CCC1)N1C[C@@H]2c3nc(Nc4ccccc4)ncc3CS(=O)(=O)[C@@H]2C1	-3	-18	-3
Cc1ccc(-c2nnn(CC(=O)N(c3ccccc3C)C(C(=O)NC3CCCC3)c3ccncc3)n2)o1 (stereo not drawn)	-207	41*	-46
O=C(NC1CCCCC1)c1cccc(S(=O)(=O)N2CC(c3ccccc3)CC2=O)c1 (stereo not drawn)	31*	15	29
O=C1CC(c2ccccc2F)c2ncn(-c3cccc(F)c3)c2N1 (stereo not drawn)	i	-134	-222
CC(C)OCCCn1c(=O)c2ccccc2n2c(CCC(=O)N3CCN(c4ccccn4)CC3)nnc12	-2	-4	-4
Cc1cc(N2CCCCC2)nc2ccc(NC(=O)CCC(=O)NC(C)c3ccc4c(c3)OCCO4)cc12 (stereo not drawn)	11	36*	17
COc1cccc(N2CCN(c3ccc4nnc(CCC(=O)N5CCc6ccccc6C5)n4n3)CC2)c1	48*	72*	39*
SMILES	USP30 block	USP17 block	USP28 inh
COc1ccc(-c2ccc(CCC(=O)Nc3cccc4ccccc34)o2)cc1	7	x	-2
Cc1ccccc1N1CC(c2nnc(NC(=O)CCCc3ccccc3)s2)CC1=O (stereo not drawn)	18	9	16
CCOc1ccc(-c2nc(CN3C(=O)NC4(CCCC4)C3=O)cs2)cc1	-30	12	-10
Cc1nc2ccc(S(=O)(=O)CCC(=O)Nc3ccc(C)c(F)c3)cc2s1	14	-22	15
COc1ccc(CCn2cnc3scc(-c4ccccc4)c3c2=O)cc1OC	-7	-1	-6
O=C(NCc1ccccc1F)C1CCCN(c2cnc3nccnc3c2)C1 (stereo not drawn)	i	-166	-251
CC(C)=CCCC1(C)OC2=C(C(=O)c3cc(O)cc(O)c3C2=O)[C@H]2C=C(C)CC[C@H]21 (stereo partly drawn)	-16	86*	18
CCOc1ccc2c(c1)c(=O)c(C(=O)c1ccc(C)cc1)cn2CC(=O)Nc1ccc(OC)cc1	-4	56*	4
Fc1cccc(-n2cc(-c3noc(-c4cccnc4)n3)nn2)c1	61*	54*	21
O=C(Nc1ccc2c(c1)OCCO2)C1CCC(Cn2cnc3ccccc3c2=O)CC1 (stereo not drawn)	16	-4	92*
Cc1ccccc1Cn1c(=O)n(CCC(=O)NCc2ccco2)c(=O)c2ccccc21	-5	-2	6
Cc1ccc(C(=O)Nc2cccc(CO)c2)cc1	-17	0	-4
CCC1CCCCN1S(=O)(=O)c1ccc(C(=O)Nc2ccc(S(N)(=O)=O)cc2)cc1 (stereo not drawn)	76*	60*	35*
CC1CCN(c2ccc3nnc(CCC(=O)NCc4ccc(CN5CCOCC5)o4)n3n2)CC1	19	9	31*
CCCc1ccc(C(C)NC(=O)c2cnn3c(C(F)F)cc(-c4ccc(OC)cc4)nc23)cc1 (stereo not drawn)	15	34*	18
CCOC(=O)C1CCN(Cc2nc3ccc([N+](=O)[O-])cc3c(=O)n2-c2cc(OC)cc(OC)c2)CC1	-10	18	0
Cc1nc2ccccc2n1CC(=O)OCc1ccc(C#N)cc1	-4	-11	-18
O=C1CN(Cc2cccc(F)c2)S(=O)(=O)c2ccccc2N1Cc1ccccc1F	31*	6	6
CCc1ccc(NC(=O)COC(=O)C2CC(=O)N(c3ccc(F)cc3)C2)cc1 (stereo not drawn)	14	13	25
COc1ccc(-c2nc(-c3ccc4oc(C)nc4c3)no2)c(OC)c1	-11	-4	-14
COc1cnc(CSc2ccccc2)cc1OCC(=O)Nc1ccccc1F	25	36*	-3
CCN1C[C@H]2COc3ccc(C)cc3[C@H]2N(C(=O)c2cccc(OC)c2)CCC1=O	16	6	6
Cc1oc2c(c1C(=O)NCc1cccnc1)C1=NC(C)(C)CN1C=N2	-77	-20	-26
O=C1COc2ccc(C(=O)COC(=O)c3ccccc3O)cc2N1	-34	36*	-10
Cc1cc2c3c([nH]c2cc1S(=O)(=O)N1CCCCC1)CC(C)(C)CC3=O	18	5	8
SMILES	USP30 block	USP17 block	USP28 inh
CC(=O)N1CCc2cc(S(=O)(=O)NCC3COc4ccccc4O3)ccc21 (stereo not drawn)	8	38*	9
Cc1ccc(C(C(=O)NC2CCCCC2)N(C(=O)CCCC(=O)Nc2ccccn2)c2ccc(C)cc2C)cc1 (stereo not drawn)	27	49*	5
Cc1cncc(C2CCN(C(=O)CCc3cc(Cl)no3)CC2)n1	-7	-7	-7
COc1ccc(C(=O)Nc2nccnc2C(=O)N2CCN(c3ccc(F)cc3)CC2)cc1	-20	-15	-4
Cc1ccc(NC(=O)CC(c2ccc(F)cc2)N2Cc3ccccc3C2=O)nc1 (stereo not drawn)	11	1	16
CC(=O)Nc1nsc(N2CCC(C(=O)N3CCN(c4ccc(C)cc4)CC3)CC2)n1	7	-4	0
Cc1cc(C(=O)N2CCCC2c2ncc(C)[nH]2)c2c(C)noc2n1 (stereo not drawn)	15	2	3
COc1ccc(C2CNCCN2C(=O)CCc2cnn(C)c2C)cc1 (stereo not drawn)	5	-3	-6
CCOc1ccc(NC(=O)CSc2cc(=O)n(C)c3cc(Cl)ccc23)cc1	18	47*	2
Cc1cc(C(=O)NCC2CCCO2)c2cc(Br)ccc2n1 (stereo not drawn)	0	0	-3
Cc1ccc(NC(=O)CSc2nncc3ccccc23)cc1	3	25	0

Screening data: PubChem, Buhrlage Lab, Dana-Farber Cancer Institute and Novartis Institutes for BioMedical Research (Cambridge, Mass)
